Screens: PubChem, National Center for Advancing Translational Sciences (NCATS)
Hits are enriched below; roughly 19% of the tested compounds scored in any of these assays.
HT1080 IDH1KD tx: qHTS for induction of synthetic lethality in tumor cells producing 2HG: qHTS for the HT-1080-IDH1KD cell line; HT-1080 IDH1 knockdown viability, ATP luminescence, 48 h; Potency, µM (titrated, usually from 46.1 µM), without a hit: at the highest dose activity, negative = toxicity, actives largely listed as cytotoxic; actives 2% (n = 360,000);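 also: potency is read from the fitted curve at half-maximal effect; 0% = DMSO wells and -100% = cell-free medium wells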
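Using the IDH1-knockdown HT-1080 line run in the same batch and compound series as the NT line, viability after 48 h at 37 °C was determined by CellTiter-Glo luminescence and expressed as % activity.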
IL1B secr inh: qHTS for Inhibitors of Inflammasome Signaling: IL-1-beta AlphaLISA Primary Screen; THP-1 LPS/ATP IL-1B secretion, AlphaLISA, 16 h; hits give low values; activity change, % at 57.5 µM; actives 4.7% (n = 360,000); AID 743279, 2014; in the data active = activity change below about -50%; inconclusive = mostly about -30% to -49%
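Secreted IL-1B measured by AlphaLISA bead assay after 16 h compound exposure of THP-1 cells; compounds (final up to 57.5 uM) added 1 h before LPS (250 ng/mL) and ATP (1.25 mM) stimulation; lower signal means less secretion.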
HT1080-NT tox: qHTS for induction of synthetic lethality in tumor cells producing 2HG: qHTS for the HT-1080-NT fibrosarcoma cell line. HT-1080-NT fibrosarcoma viability, CellTiter-Glo ATP luminescence, 48 h. Potency, µM (doses to about 46.1 µM), without a hit: at the top dose activity, negative = less viability, hits mostly cytotoxic. actives 1.6% (n = 360,000). AID 686970, 2013;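 also: NT is the 2HG producing partner of a matched IDH1 knockdown line; potency is read from the fitted curve at half-maximal effect; 0% = DMSO-treated cells and -100% = media-only wells without cells; nearly all actives have a fitted effect of over 55% in size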
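Toxicity toward the 2HG-producing NT line was scored as %Activity, normalised to DMSO and no-cell wells, from CellTiter-Glo luminescence after 48 hours' treatment.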
DT40 TDP1 no CPT: qHTS for Inhibitors of human tyrosyl-DNA phosphodiesterase 1 (TDP1): qHTS in cells in absence of CPT. DT40 Tdp1-/- hTDP1 cells, no CPT, ATP luminescence, 48 h. Potency, µM (series often up to 46.2 µM), inactives show top-dose activity change, negative = growth inhibition, usual class: inhibitors. actives 15% (n = 420,000). AID 686978, 2013; also: potency is read from the fitted curve at half-maximal effect; nearly all actives have a fitted effect of over 55% in size
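Cells were dispensed at 400 per well, compounds added by pin tool, plates incubated ≥48 hr at 37 °C, then CellTiter-Glo added for 30 min at room temperature before luminescence reading. Line: DT40 Tdp1-/- complemented with hTDP1; camptothecin omitted.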
TDP1 cell CPT: qHTS for Inhibitors of human tyrosyl-DNA phosphodiesterase 1 (TDP1): qHTS in cells in presence of CPT. actives 12% (n = 420,000). Potency, µM (series often up to 46.2 µM), without a hit: at the highest dose activity change, negative = growth inhibition, hits mostly inhibitors. chicken DT40 Tdp1-/-;hTDP1 cells + 20 nM CPT, ATP luminescence, 48 h; also: potency is read from the fitted curve at half-maximal effect; nearly all actives have a fitted effect of over 55% in size
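Chicken DT40 Tdp1-/- cells complemented with human TDP1, 400 cells/well, exposed to compounds plus 20 nM camptothecin for at least 48 h at 37 C; viability read as ATP content by CellTiter-Glo luminescence.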
An asterisk follows results filed as active; i = inactive; ? = inconclusive; / = no result given; [ ] = another dose, or the depositor's remark. Unless noted, calls follow the shape of the dose curve; as a rule, active = well fitted curve in the direction sought with a large enough effect; inconclusive = small, poorly fitted or top-dose-only effect, or another doubt; inactive = no such curve, though single readings can be large; an effect the other way counts as inactive or inconclusive. Unless noted, % is scaled to controls: 0 for no effect and ±100 for the full control effect.

SMILES	HT1080 IDH1KD tx	IL1B secr inh	HT1080-NT tox	DT40 TDP1 no CPT	TDP1 cell CPT
CN(C#N)c1nc(Cl)nc(Nc2cccc(Cl)c2)n1	-5%	-91*	-2%	?	?
CCOC(=O)CNS(=O)(=O)c1cc(-c2nn(C)c(=O)c3ccccc23)ccc1C	0%	-92*	2%	?	?
CC(C)COc1ccc(C(=O)NCC2OCCc3ccccc32)cc1 (centres undefined)	/	/	/	15µM*	?
CN1CCN(c2ccc(S(=O)(=O)N3CCOCC3)cc2NC(=O)Cc2ccccc2F)CC1	0%	-15	4%	-19%	13%
Cc1cc(C)cc(Nc2cc(-c3ccccc3)nc(C)n2)c1	/	/	/	8.2µM*	9.2µM*
CCc1cc(C(=O)c2ccc(OC)cc2)c(NC(=O)CC(C)(C)CC(=O)O)s1	-4%	33	-9%	-29%	-11%
COCCN(Cc1nc2ccccc2c(=O)[nH]1)C(=O)COc1ccccc1-c1ccccc1	?	-68*	-19%	23µM*	?
Cc1ccc(CCN2CC(C(=O)NC3CCCC3)CC2=O)cc1 (centres undefined)	8%	-1	15%	-4%	-25%
CCCCN(C)Cc1c(O)ccc2c(-c3ccccc3)cc(=O)oc12	-21%	?	-14%	15µM*	?
COc1ccccc1OCC(=O)Nc1ccncc1	2%	16	6%	?	-23%
Cc1ccc(-c2c(C#N)c(N)nc3c2CCCCC3)cc1	-10%	14	2%	-11%	-14%
COc1ccc(CCNC(=O)c2c(O)nc3c(C)cccn3c2=O)cc1OC	/	/	/	?	23µM*
COc1ccc(C(=O)N2CCCC(c3nc(-c4cc(OC)c(OC)c(OC)c4)no3)C2)cc1 (centres undefined)	0%	0	-23%	?	21µM*
CC(C)C(C(=O)NCC1CCCO1)N(CC1CCCO1)C(=O)CNS(=O)(=O)c1ccccc1 (centres undefined)	4%	-10	10%	-4%	-7%
Fc1ccc(N2CCN(c3ncnc4c3nc3n4CCCC3)CC2)cc1	/	/	/	?	-29%
O=C(NNC(=S)NC(=O)c1ccc(Br)cc1)c1cccc([N+](=O)[O-])c1	?	34	?	16µM*	18µM*
CC[C@@H](C)[C@H](NS(=O)(=O)c1cccc2ccccc12)C(=O)N[C@H](C=O)Cc1c[nH]c2ccccc12	/	/	/	5.3µM*	5.9µM*
CCc1nnc(NC(=O)C2CCN(c3ncnc4sc(C)c(C)c34)CC2)s1	6%	46	4%	-14%	-21%
COc1ccc(C)cc1NC(=O)c1nn(-c2ccccc2)cc1OC	15µM*	-87*	15µM*	21µM*	?
O=C1OC(C(=O)Nc2cc(C(F)(F)F)ccc2Cl)Cc2ccccc21 (centres undefined)	/	/	/	-10%	-12%
O=C(CCCc1nc(-c2ccccc2)no1)Nc1cc(C(F)(F)F)cc(C(F)(F)F)c1	/	/	/	23µM*	?
C[C@@H](C(=O)Nc1ccc2ccccc2c1)[C@@H]1C[C@@]1(C)[C@@H](N)c1ccccc1	-13%	-12	-2%	?	?
COc1ccc(NS(=O)(=O)c2c(C)nc3scc(C)n3c2=O)cc1	/	/	/	?	-5%
Cc1ccccc1N(Cc1nnc2n1CCCCC2)C(=O)Nc1ccccc1	-5%[9.24 µM]	7	19%	-12%	-23%
COc1ccc(S(=O)(=O)N2CCN(C(=O)c3sccc3-c3ccccc3)CC2)cc1	1%	3	2%	21µM*	15µM*
SMILES	HT1080 IDH1KD tx	IL1B secr inh	HT1080-NT tox	DT40 TDP1 no CPT	TDP1 cell CPT
O=C(COc1cc2oc(=O)cc(-c3ccccc3)c2cc1Cl)NCCN1CCOCC1	1%	23	-9%	7.3µM*	4.1µM*
COc1ccc(CCC(C)NC2CCCCCCC2)cc1 (centres undefined)	?	-73*	?	?	?
CCCOc1ccc(N2C(=O)CC(N(CCc3ccc(OC)cc3)C(=O)c3ccccc3)C2=O)cc1 (centres undefined)	?	35	?	-28%	?
Brc1ccc(-c2nnc3sc(CN4CCCCC4)cn23)cc1	/	/	/	-25%	-9%
CCc1cccc(NC(=O)C2CCN(S(=O)(=O)c3c(C)noc3C)CC2)c1	-5%	7	-17%	-22%	9%
Cc1ccc(Oc2ccc(NS(=O)(=O)c3cccc(C(=O)O)c3)cc2)cc1	-4%	29	-5%	7.3µM*	-3%
CCc1cnc2c(c1SCc1ccccc1C)c(=O)n(C)c(=O)n2C	/	/	/	?	-25%
O=C1NC[C@H](c2ccccc2)OC(=O)[C@H](Cc2ccc(F)cc2)C/C=C\C[C@@H]1CC(=O)N(CCO)Cc1ccccc1	0%	-21	-1%	16µM*	21µM*
COc1ccc(CNC(=O)CN2CCN(c3ccc(F)cc3)CC2)cc1	0%	-2	5%	-5%	-4%
CCc1ccccc1NC(=O)NC(CC)Cn1nnc2ccccc2c1=O (centres undefined)	/	/	/	-13%	-1%
COc1cc(OC)cc(C(=O)Nc2ccc(-c3nc4ccccc4o3)cc2)c1	?	47	?	16µM*	16µM*
Cc1cc(C)cc(NC(=S)Nc2ccccn2)c1	2%	i	2%	10µM*	13µM*
COc1ccc(C(=O)Nc2nc3ccccc3n2CCOc2ccc(Cl)cc2)cc1	/	/	/	13µM*	?
CCN(C(=O)c1cc(Cl)ccc1OC)C1CCCCC1	-15%	18	-3%	23µM*	?
COc1ccccc1NS(=O)(=O)c1cc(NC(=O)c2sc3cc(Cl)ccc3c2Cl)ccc1C	9%	24	23%	?	?
CCOC(=O)C1=C(COc2ccccc2)NC(=O)NC1c1ccc2ccccc2c1 (centres undefined)	-13%	-5	?	21µM*	18µM*
CC(C)N(C(=O)COC(=O)[C@@H]1CC(O)CN1S(=O)(=O)c1ccc(C(C)(C)C)cc1)C(C)C (some centres undefined)	-2%	22	7%	?	?
CSc1ccc(C2c3[nH]c4ccccc4c3CCN2C(=O)c2ccnn2C)cc1 (centres undefined)	?	?	?	?	-30%
COc1ccc(S(=O)(=O)N2CCCC(C(=O)N3CCN(Cc4ccccc4)CC3)C2)cc1Cl (centres undefined)	-19%	?	-16%	15µM*	21µM*
